Assay results published in ChEMBL document CHEMBL2218924, “A broad activity screen in support of a chemogenomic map for kinase signalling research and drug discovery” (Biochem J, 2013).

target: MAP kinase-activated protein kinase 2 (Homo sapiens) (UniProt P49137); conditions: at 1 µM
Sequence (P49137 whole entry, looked up): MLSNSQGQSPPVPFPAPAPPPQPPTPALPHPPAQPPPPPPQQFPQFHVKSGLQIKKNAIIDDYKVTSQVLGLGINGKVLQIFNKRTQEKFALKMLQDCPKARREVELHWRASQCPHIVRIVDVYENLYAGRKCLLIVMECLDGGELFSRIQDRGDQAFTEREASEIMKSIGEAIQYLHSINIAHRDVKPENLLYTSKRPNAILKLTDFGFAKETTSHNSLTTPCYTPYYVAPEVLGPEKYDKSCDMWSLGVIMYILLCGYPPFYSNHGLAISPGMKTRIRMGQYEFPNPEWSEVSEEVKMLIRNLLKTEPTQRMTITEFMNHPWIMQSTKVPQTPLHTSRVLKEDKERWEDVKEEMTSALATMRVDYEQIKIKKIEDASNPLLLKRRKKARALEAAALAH

| SMILES | residual activity [%] |
| --- | --- |
| COc1cc2ncnc(Nc3ccc(Oc4ccccc4)cc3)c2cc1OC | 95 |
| Oc1c2ccccc2c2c3c(cccc13)N=N2 | 79 |
| Cc1nc2cc3nc(-c4cccs4)cnc3cc2n1C | 104 |
| Cn1nc2c3c(cccc31)C(=O)c1ccccc1-2 | 77 |
| CO[C@H]1[C@@H](OC)C[C@H](C)[C@@H](OC)C2=CC(=O)C=C(NC(=O)/C(C)=C/C=C/[C@H](OC)[C@@H](OC(N)=O)/C(C)=C/[C@@H]1C)C2=O | 101 |
| COc1ccc(CNc2nc(N(CCO)CCO)nc3c2ncn3C(C)C)cc1 | 96 |
| O=C1Nc2ccc(Br)cc2/C1=C\c1cc2c([nH]1)CCCC2 | 108 |
| O=[N+]([O-])c1ccc(-c2nc(-c3ccc(F)cc3)c(-c3ccncc3)[nH]2)cc1 | 92 |
| COc1ccc(S(=O)(=O)N(CCO)c2ccccc2CN(C)C/C=C/c2ccc(Cl)cc2)cc1 | 78 |
| N#Cc1cnc2cnc(NCc3cccnc3)cc2c1Nc1ccc(F)c(Cl)c1 | 51 |
| CCN(CC)C(=O)c1ccc(Nc2nc(OCC3CCCCC3)c3nc[nH]c3n2)cc1 | 81 |
| N#CCCc1ccc2c(c1)-c1[nH]c3ccc([N+](=O)[O-])cc3c1CC(=O)N2 | 57 |
| O=C1Nc2ccccc2/C1=C1/Nc2ccccc2/C1=N\OCCC(O)CO (configuration not stated) | 78 |
| O=C(Nc1cccc(Nc2nccc(Nc3cccc(C(F)(F)F)c3)n2)c1)C1CC1 | 115 |
| O=c1c2ccccc2[nH]c(=S)n1CCN1CCC(=C(c2ccc(F)cc2)c2ccc(F)cc2)CC1 | 97 |
| CN(C)CCCn1cc(C2=C(c3c[nH]c4ccccc34)C(=O)NC2=O)c2ccccc21 | 108 |

| SMILES | residual activity [%] |
| --- | --- |
| Oc1ccc(-c2nc(-c3ccc(F)cc3)c(-c3ccncc3)[nH]2)cc1 | 87 |
| O=C1NC(=O)c2cc(Nc3ccc(F)cc3)c(Nc3ccc(F)cc3)cc21 | 90 |
| CN(C)c1ccc(/C=C2\C(=O)Nc3ccccc32)cc1 | 121 |
| NC(=O)c1ccc2[nH]c(-c3ccc(Oc4ccc(Cl)cc4)cc3)nc2c1 | 103 |
| Nc1nc(Nc2ccc(S(N)(=O)=O)cc2)nn1C(=S)Nc1c(F)cccc1F | 44 |
| CC[n+]1c(/C=C/N(C)c2ccccc2)n(-c2ccccc2)c2ccc(-c3nc4ccccc4s3)cc21 | 95 |
| COc1cc2ncnc(Nc3ccc(O)c(Br)c3)c2cc1OC | 106 |
| Cc1cccc(-c2[nH]c(C(C)(C)C)nc2-c2ccc3c(c2)OCO3)n1 | 92 |
| Nc1ccc2ncnc(NCCc3ccc(Oc4ccccc4)cc3)c2c1 | 70 |
| N#CC(C#N)=C(N)/C(C#N)=C/c1ccc(O)cc1 | 94 |
| Cc1cncc2cccc(S(=O)(=O)N3CCCN(C(=O)CN)C[C@H]3C)c12 | 88 |
| Ic1cccc(CSc2nnc(-c3ccncc3)o2)c1 | 77 |
| CC(=O)c1ccc(N2CCOCC2)cc1O | 100 |
| COc1cc2ncnc(Nc3ccc(NC(=O)c4ccccc4)cc3)c2cc1OC | 108 |
| CO[C@@H]1[C@H](N(C)C(=O)c2ccccc2)C[C@H]2O[C@]1(C)n1c3ccccc3c3c4c(c5c6ccccc6n2c5c31)C(=O)NC4 | 75 |
| Nc1cccc(-c2cc3c(Oc4cccc(O)c4)ncnc3[nH]2)c1 | 71 |
